The record followed here is PubChem BioAssay.

A short description of experiment [1]: growth inhibition of DIPG glioma cells, dose response, cell-based, SU-DIPG-XVII, MIPE5.0, CellTiter-Glo, qHTS (AID 1347060; cut-off not given, nearly all actives have AC50 up to about 26 µM;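 for AC50: cells exposed to compound for 48 hours before viability readout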). The settings on record: SU-DIPG-XVII viability, CellTiter-Glo ATP luminescence. In general terms: In ATP-based viability assays light output follows the ATP content of the culture.
Experiment [2] in a line: growth inhibition of DIPG glioma cells, dose response, cell-based, SU-DIPG-XIII, MIPE4.0, CellTiter-Glo, qHTS (AID 1347061; cut-off not given, nearly all actives have AC50 up to about 37 µM;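 note: cells exposed to compound for 48 hours before readout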). As to conditions: SU-DIPG-XIII viability, CellTiter-Glo ATP luminescence.
Experiment [3] is described as follows: growth inhibition of DIPG glioma cells, dose response, cell-based, JHH-DIPG-1, MIPE4.0, CellTiter-Glo, qHTS (AID 1347062; cut-off not given, nearly all actives have AC50 up to about 27 µM;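 for AC50: cells exposed to compound for two days before readout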). The settings on record: JHH-DIPG-1 viability, CellTiter-Glo ATP luminescence.
Experiment [4] in a line: growth inhibition of DIPG glioma cells, dose response, cell-based, SU-DIPG-IV, MIPE4.0, CellTiter-Glo, qHTS (AID 1347063; cut-off not given, nearly all actives have AC50 up to about 30 µM;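 note: compound exposure lasted 48 hours before the viability readout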). As to conditions: SU-DIPG-IV viability, CellTiter-Glo ATP luminescence.
A short description of experiment [5]: growth inhibition of DIPG glioma cells, dose response, cell-based, SU-DIPG-XIII, MIPE5.0, CellTiter-Glo, qHTS (AID 1347064; cut-off not given, nearly all actives have AC50 up to about 23 µM;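 for AC50: cells exposed to compound for 48 hours before the viability read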). The settings on record: SU-DIPG-XIII viability, CellTiter-Glo ATP luminescence.
A short description of experiment [6]: viability loss in pontine glioma line – cell-based, SU-DIPG-XXV, MIPE5.0, CellTiter-Glo, qHTS, dose response (AID 1347065; cut-off not given, nearly all actives have AC50 up to about 26 µM;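 note: cells exposed to compound for 48 hours before ATP readout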). As to conditions: CellTiter-Glo ATP luminescence.
A short description of experiment [7]: SU-DIPG-VI glioma cell viability, MIPE4.0 library, CellTiter-Glo luminescence, qHTS (AID 1347066; cut-off not given, nearly all actives have AC50 up to about 30 µM;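 note: cells exposed to compound for 48 hours before readout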). The settings on record: CellTiter-Glo ATP luminescence.
The nature of experiment [8]: JHH-DIPG-1 glioma cell viability, MIPE5.0 library, CellTiter-Glo luminescence, qHTS (AID 1347067; cut-off not given, nearly all actives have AC50 up to about 26 µM;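 note: cells exposed to compound for 48 hours before readout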). As to conditions: JHH-DIPG-1 glioma viability, CellTiter-Glo ATP luminescence.
The nature of experiment [9]: SU-DIPG-XXV glioma cell viability, MIPE5.0 library, qHTS (AID 1347068; cut-off not given, nearly all actives have IC50 up to about 30 µM;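 for IC50: cells exposed to compound for 48 hours before viability readout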). (In general: qHTS replaces the single test concentration by a dilution series.)
Experiment [10] can be described thus: sensitizers of A549 cells to miR-34 induction, primary screen, imaging, A549 dox-inducible miR-34, nuclei and caspase counts (AID 1347080;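 active = compounds whose cell count with miR-34 switched on is under 0.7 times the count with it off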). As to conditions: A549 miR-34 inducible, Hoechst nuclei count, 48 h.
Experiment [11] is described as follows: modifiers of HSF1 nuclear foci, imaging, Selleck Cancer Library (AID 1347162; in the data active = plate-normalised HSF1 focus index below about 0.46). The settings on record: human cells, at 10 µM; SSMD: measured here: HSF1 foci SSMD mean; cell count: measured here: cell number; plate-normalised HSF1 focus index: stronger effect = lower value.
A short description of experiment [12]: survival rescue of mitochondrial mutant cells in low glucose, primary screen, MELAS cybrids, Rieske KO mouse fibroblasts, CellTiter-Glo (AID 1508586;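 active = mean z-score across replicates of 1.96 or higher in either the MELAS or the Rieske mutant cell line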;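 note: z relative to plate mean and SD of compound and empty wells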).
Experiment [13] can be described thus: ovarian cancer cell viability with rucaparib, profiling panel, oncology-focused library, rucaparib conditional (AID 1508598). As to conditions: patient-derived ovarian cancer cells, CellTiter-Glo viability, 144 h, stronger effect = lower value.

The AC50 is the concentration giving half of the maximal activity seen. By IC50 is commonly meant the concentration needed to halve the response being measured. A word on the viability: it is a read-out of living cells in per cent, often relative to untreated cells.

SMILES strings stand for the structures. Inconclusive results are not listed. The source made the active and inactive calls.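 Rule for the calls, unless noted: active = normalized viability below 100% at a tested concentration; inactive = the rest.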

Consider `CCOC(=O)/C=C/[C@H](C[C@@H]1CCNC1=O)NC(=O)[C@@H](CC(=O)[C@@H](NC(=O)c1cc(C)on1)C(C)C)Cc1ccc(F)cc1`, for which the molecule was called inactive in experiment [1], in experiment [2], in experiment [3], in experiment [4], in experiment [5] and in experiment [6]. The molecule was called inactive in experiment [7], in experiment [8] and in experiment [9].

As for `O=C(O)[C@@H](c1ccc(OCc2ccc3ccccc3n2)cc1)C1CCCC1`, the molecule was classed as inactive in experiment [1], in [2], in experiment [3], in experiment [4], in [5] and in experiment [6]. Moreover, the molecule was classed as inactive in [7], in experiment [8] and in [9].

On to `CCn1cc(-c2ccnc3[nH]c(-c4cccc(CN(C)C)c4)cc23)c(-c2ccc(NC(=O)N(C)C)cc2)n1`, for which the AC50 in experiment [1] is 0.59 µM (active); in experiment [2], 13.2 µM (active); in experiment [3] it was 16.6 µM (active); in experiment [4], 0.209 µM (active); in experiment [5] it was 8.33 µM (active); in experiment [6] it was 0.525 µM (active). Moreover, the AC50 in experiment [7] is 20.9 µM (active); in [8] it was 11.8 µM (active). The IC50 in [9] was 7.42 µM (active).

With `CN1CCC(CNc2ccc3ncc(-c4cccc(OC(F)(F)F)c4)n3n2)CC1`, the AC50 in experiment [1] is 8.33 µM (active); in [2], 18.7 µM (active); in [3] it was 13.2 µM (active); in experiment [4], 18.7 µM (active); in [5] it was 10.5 µM (active); in experiment [6], 5.25 µM (active). Further, the AC50 in experiment [7] is 20.9 µM (active); in [8] it was 2.63 µM (active). In addition, the IC50 in [9] is 23.5 µM (active). Further, the fold change in experiment [10] (stronger effect = lower value, cell number ratio, induced over uninduced) is 0.872 (inactive); in experiment [10] (measured here: relative caspase fold change +Dox/-Dox) it was 0.583. The cell count amounted to 4380 in experiment [10] (measured here: total cells with miR-34 induction, stronger effect = lower value); 5020 in [10] (measured here: total cells without miR-34 induction); 7290 in experiment [11]. The SSMD in experiment [11] is 1.66. Also, the plate-normalised HSF1 focus index in experiment [11] is 1.1 (inactive). Also, the z-score is -0.102 (inactive) in [12] (MELAS cybrid survival, CellTiter-Glo 48 h, stronger effect = higher value) and -1.76 in experiment [12] (Rieske KO mouse fibroblast survival, CellTiter-Glo 72 h). The viability in [13] (at 0.000305 µM, OCI-C5x cells, with rucaparib 10 µM, 100% = cells with rucaparib alone) is 112% (inactive); in [13] (at 0.000305 µM, OCI-C5x cells, without rucaparib) it was 115% (inactive); in experiment [13] (at 0.000305 µM, OCI-P5x cells, with rucaparib 20 µM, 100% = cells with rucaparib alone), 97.3% (active); in experiment [13] (at 0.000305 µM, OCI-P5x cells, without rucaparib), 92.4% (active); in [13] (at 0.00122 µM, OCI-C5x cells, with rucaparib 10 µM, 100% = cells with rucaparib alone), 110% (inactive); in [13] (at 0.00122 µM, OCI-C5x cells, without rucaparib), 113% (inactive). Besides, the viability in [13] (at 0.00122 µM, OCI-P5x cells, with rucaparib 20 µM, 100% = cells with rucaparib alone) was 100% (inactive); in experiment [13] (at 0.00122 µM, OCI-P5x cells, without rucaparib) it was 94.8% (active); in [13] (at 0.00488 µM, OCI-C5x cells, with rucaparib 10 µM, 100% = cells with rucaparib alone) it was 106% (inactive); in experiment [13] (at 0.00488 µM, OCI-C5x cells, without rucaparib), 106% (inactive); in [13] (at 0.00488 µM, OCI-P5x cells, with rucaparib 20 µM, 100% = cells with rucaparib alone), 96.7% (active); in experiment [13] (at 0.00488 µM, OCI-P5x cells, without rucaparib), 87.9% (active). Further, the viability in [13] (at 0.0195 µM, OCI-C5x cells, with rucaparib 10 µM, 100% = cells with rucaparib alone) is 110% (inactive); in experiment [13] (at 0.0195 µM, OCI-C5x cells, without rucaparib), 114% (inactive); in [13] (at 0.0195 µM, OCI-P5x cells, with rucaparib 20 µM, 100% = cells with rucaparib alone), 99.2% (active); in [13] (at 0.0195 µM, OCI-P5x cells, without rucaparib), 88% (active); in experiment [13] (at 0.0781 µM, OCI-C5x cells, with rucaparib 10 µM, 100% = cells with rucaparib alone), 107% (inactive); in experiment [13] (at 0.0781 µM, OCI-C5x cells, without rucaparib), 109% (inactive). Further, the viability in experiment [13] (at 0.0781 µM, OCI-P5x cells, with rucaparib 20 µM, 100% = cells with rucaparib alone) is 93.6% (active); in [13] (at 0.0781 µM, OCI-P5x cells, without rucaparib), 82.1% (active); in [13] (at 0.313 µM, OCI-C5x cells, with rucaparib 10 µM, 100% = cells with rucaparib alone) it was 110% (inactive); in experiment [13] (at 0.313 µM, OCI-C5x cells, without rucaparib) it was 104% (inactive); in [13] (at 0.313 µM, OCI-P5x cells, with rucaparib 20 µM, 100% = cells with rucaparib alone), 89.6% (active); in [13] (at 0.313 µM, OCI-P5x cells, without rucaparib) it was 80.8% (active). Also, the viability was 130% (inactive) in experiment [13] (at 1.25 µM, OCI-C5x cells, with rucaparib 10 µM, 100% = cells with rucaparib alone); 98% (active) in [13] (at 1.25 µM, OCI-C5x cells, without rucaparib); 82.6% (active) in [13] (at 1.25 µM, OCI-P5x cells, with rucaparib 20 µM, 100% = cells with rucaparib alone); 70.9% (active) in experiment [13] (at 1.25 µM, OCI-P5x cells, without rucaparib); 123% (inactive) in experiment [13] (at 5 µM, OCI-C5x cells, with rucaparib 10 µM, 100% = cells with rucaparib alone); 115% (inactive) in [13] (at 5 µM, OCI-C5x cells, without rucaparib). For the same molecule, the viability is 50.5% (active) in [13] (at 5 µM, OCI-P5x cells, with rucaparib 20 µM, 100% = cells with rucaparib alone) and 46.6% (active) in [13] (at 5 µM, OCI-P5x cells, without rucaparib).
